# Measured values: PubChem BioAssay AID449762 (Southern Research Specialized Biocontainment Screening …, 2010)
# The campaign covered roughly 330,000 compounds. About 1,900 (0.58%) were called active. About 4% were inconclusive and are not listed. A selection follows. Potency and affinity values are given separately. A number with no mark means an inactive call. Cut-off read from the data, not from the text of the source: inconclusive = inhibition above about 70% without an active follow-up result; inactive = below that.
# Assay: M. tuberculosis growth inhibition, HTS (AID 449762);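 note: bacterial growth assessed after seven days of incubation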
# Conditions: M. tuberculosis H37Rv growth inhibition, 7H9 media; at 25 µM; stronger effect = higher value
row,SMILES,inhibition
1,CCC(=O)Nc1nc(-c2ccc3c(c2)CC(C)N3S(C)(=O)=O)cs1 (stereo not given),58.2%
2,CC1Cc2cc(-c3csc(NC(=O)Cc4ccccc4)n3)ccc2N1S(C)(=O)=O (stereo not given),54.4%
3,Cc1ccc(CCNC(=O)C2CCN(S(=O)(=O)c3ccc4c(c3)oc(=O)n4C)CC2)cc1,-5.23%
4,Cc1ccc(C(=O)CSc2nc(C)cc(C)c2C(N)=O)cc1,69%
5,Cc1cc(C)c(C(N)=O)c(SCC(=O)c2cc(C)c(C)cc2C)n1,5.89%
6,CN(C)c1oc(-c2ccc(Cl)cc2)nc1S(=O)(=O)c1ccccc1,3.09%
7,COc1ccc(CS(=O)(=O)CC(C)(O)c2ccc(Cl)cc2)cc1 (stereo not given),8.74%
8,Cc1cc(C)n(-c2ccc(C(=O)OCC(=O)Nc3cc(S(C)(=O)=O)ccc3Cl)cc2)n1,9.43%
9,Cc1cc(C(=O)N/N=C/C(Cl)=C/c2ccccc2)c(C)o1,2.89%
10,CC(/C=N\NC(=O)c1cc(C)oc1C)=C\c1ccccc1,5.28%
11,COC(=O)c1cc(NC(=O)c2ccc(-c3ccccc3)cc2)ccc1Cl,-0.43%
12,O=C(CSc1ncn[nH]1)NCc1ccc(Cl)cc1,23.7%
13,CC(C)c1ccc(C(=O)CSc2ncn[nH]2)cc1,-3.26%
14,Cc1ccc2c(c1)Oc1ccc(NC(=O)CCCl)cc1C(=O)N2,11.1%
15,Cc1ccc2c(c1)Oc1ccc([N+](=O)[O-])cc1C(=O)N2,3.53%
16,Cc1ccc(Cn2c(N)c(S(=O)(=O)c3cccs3)c3nc4ccccc4nc32)cc1,-12%
17,COc1ccc(C(CNC(=O)COc2ccc(-c3ccccc3)cc2)N2CCOCC2)cc1 (stereo not given),-6.25%
18,N/C(=N\[N+](=O)[O-])N1CCN(C(=O)c2ccccc2)CC1,-7.03%
19,Cc1ccc(S(=O)(=O)Nc2ccnc3ccccc23)cc1,-5.18%
20,Cc1ccc(S(=O)(=O)Nc2cccc3ncccc23)cc1,0.6%
21,O=S(=O)(c1ccc(=S)[nH]c1)N1CCCC1,-0.36%
22,CC(CCc1ccccc1)NC(=O)CCNC(=O)c1ccccc1Cl (stereo not given),0.74%
23,O=C(CCSCc1ccccc1F)NCc1cccnc1,12.2%

row,SMILES,inhibition
1,O=C(Nc1nc2c(s1)CCCC2)c1cc(-c2ccccc2)nc2ccccc12,65.5%
2,O=C(Nc1nc2c(s1)CCCC2)c1cc(-c2ccncc2)nc2ccccc12,-5.59%
3,COc1ccc(-c2ccc3oc(-c4ccc(OC)cc4)c(C#CC4(O)CCCCC4)c3c2)cc1,61.2%
4,COc1ccc(-c2oc3ccc(-c4ccc(OC)nc4)cc3c2-c2ccc(OC)cc2)cc1,3.96%
5,CCC(C)(C)NC(=O)C(c1cccs1)N(C(=O)c1ccn[nH]1)c1cccc(OC)c1 (stereo not given),-8.05%
6,Cc1nn(-c2cc(N3CCCC3)ccc2[N+](=O)[O-])c(=O)c2ccccc12,-3.75%
7,CN1CCN(c2ccc([N+](=O)[O-])c(-n3nc(-c4ccccc4)c4ccccc4c3=O)c2)CC1,38.4%
8,COc1cc(C=O)ccc1OCC(=O)N1CCOCC1,-0.06%
9,CCC1(CC)Cc2ccccc2-c2nc(CN3CCOCC3)[nH]c(=O)c21,51.6%
10,CCc1nc2c(c(=O)[nH]1)C(CC)(CC)Cc1ccccc1-2,5.03%
11,O=C(Nc1cccc(S(=O)(=O)N2CCCC2)c1)c1cc(=O)[nH]c2ccccc12,-4.61%
12,Cc1nc2ccc(Oc3ccccc3)cc2s1,7.08%
13,Cc1nc2ccc(NC(=O)c3ccccc3)cc2s1,3.89%
14,Cn1c(=O)n(C)c2cc(NC(=O)c3cc4ccccc4o3)ccc21,6.91%
15,COc1ccc(-n2cc(CNCCc3nc(C)cc(C)n3)c(-c3ccccc3Cl)n2)cc1,68.4%
16,COc1ccc(-n2cc(CNCCCn3ccnc3)c(-c3ccccc3Cl)n2)cc1,13.2%
17,COc1ccc(OCCN2C(=O)c3ccccc3C2=O)c([N+](=O)[O-])c1,-4.41%
18,COc1cc2[nH]c(C(=O)NCCc3ccccc3)cc2c(OC)c1OC,0.36%
19,COC(=O)c1cnn(-c2ccc(C)c(C)c2)c1-n1cccc1,3%
20,Cc1c(Cl)ccc2c1NC(=O)C21NC(CCC(N)=O)[C@H]2C(=O)N(c3ccc(Cl)cc3)C(=O)[C@H]21 (stereo not given in full),-9%
21,Cc1c(Cl)ccc2c1NC(=O)[C@]21N[C@@H](CCC(N)=O)[C@H]2C(=O)N(c3ccc(F)cc3)C(=O)[C@H]21,-5.78%
22,CC(=O)N(C)c1ccc(OCC(O)Cn2c(C)nc3ccccc32)cc1 (stereo not given),0.96%
23,CCC(c1nnc(SCC(=O)Nc2cc(S(C)(=O)=O)ccc2Cl)n1Cc1ccccc1)N(C)C (stereo not given),-14.3%

row,SMILES,inhibition
1,C=CCSc1n[nH]c(-c2ccc(OCCC)cc2)n1,56.7%
2,C=CCSc1n[nH]c(-c2ccc(OC)cc2)n1,-6.49%
3,Cc1ccc(NC(=O)c2ccc(OC(=O)COc3ccc(Cl)c(C)c3)cc2)cc1,-2.96%
4,COc1ccc(Cc2[nH]n3c(=O)c(Cl)c(C)nc3c2-c2ccccc2)cc1,35.3%
5,O=C(Cn1nc(CNc2ccc(Cl)cc2)[n+]2c1CCCCC2)c1ccccc1,0.81%
6,O=C(Cn1nc(CNc2ccc(Br)cc2)[n+]2c1CCCCC2)c1ccc([N+](=O)[O-])cc1,64.9%
7,CCCCN1C(=O)C(=O)N(c2ccccc2)C1=S,5.31%
8,COC(=O)CN(C(=S)Nc1ccc(F)cc1)C1CC(=O)N(c2ccccc2)C1=O (stereo not given),5.39%
9,O=C(O)/C(=C\c1ccc2ccccc2c1)c1cccc2ccccc12,2.24%
10,COc1ccc(/C=C2\Sc3ccc(C(=O)N4CCCC4)cc3N(C)C2=O)cc1OC,7.11%
11,CN1C(=O)/C(=C/c2ccccc2Cl)Sc2ccc(C(=O)N3CCCC3)cc21,69.8%
12,Cn1ncc([N+](=O)[O-])c1C(=O)Nc1ccc(-c2nc3ccccc3o2)cc1,1.46%
13,COc1ccc(/C=C/C(=O)NCCOc2ccc(C)cc2)cc1,-2.38%
14,NC(=O)CC(NC(=O)c1ccccc1)c1ccc(NC2CCCC2)c([N+](=O)[O-])c1 (stereo not given),0.75%
15,CN(C)CCCn1c2c(c(SCC(=O)Nc3cccc4ccccc34)nc1=O)CCC2,0.83%
16,Fc1cccc(CCN2CCNC[C@@H]2Cc2ccccc2)c1,-4.28%
17,c1ccc(C[C@H]2CNCCN2CCc2cccc3ccccc23)cc1,53.6%
18,CCOC(=O)N1CCC(NC(=O)C2CCN(S(=O)(=O)c3cnc[nH]3)CC2)CC1,-6.34%
19,Cc1ccc(S(=O)(=O)N2CCN(C(=O)Cn3c(=O)oc4ccccc43)CC2)c(C)c1,3.86%
20,CC(C)N(C(=O)[C@H]1CC(CC(=O)NCc2ccco2)C(=O)N2CCc3c([nH]c4ccccc34)[C@]12C)C(C)C (stereo not given in full),2.78%
21,O=S(=O)(c1ccc(F)cc1)n1ccc2cccnc21,4.44%
22,Nc1ccc(-c2nc3ccccc3o2)cc1,49%
23,Cc1nc2ccc(-c3nc4ccccc4o3)cc2[nH]1,8.75%

row,SMILES,inhibition
1,COc1ccc(/C=N/NC(=O)c2cc3c(ccc4ccccc43)o2)cc1OC,11.8%
2,Cc1ccc2nc(N3C(=O)C(O)=C(C(=O)c4cc5ccccc5o4)C3c3cccs3)sc2c1 (stereo not given),-1.99%
3,Cc1ccc2nc(N3C(=O)C(O)=C(C(=O)c4ccco4)C3c3cccs3)sc2c1 (stereo not given),-7.92%
4,COc1ccc(CNC(=O)c2cccc(NC3=NC4CS(=O)(=O)CC4S3)c2)cc1 (stereo not given),-9.1%
5,CC[n+]1ccccc1/C=C1\Sc2ccc(C)cc2N1C,6.67%
6,CCN1/C(=C/C=C/C=C/C=C/c2sc3ccccc3[n+]2CC)Sc2ccccc21,5.11%
7,Cc1cc(C)n(-c2ccc(Cl)c(C(=O)OCC(=O)N3CCCCC3C)n2)n1 (stereo not given),-1.17%
8,C/C(=N\NC(=O)c1nnn(-c2nonc2N)c1CN(C)c1ccccc1)c1ccc(O)cc1,-0.5%
9,C/C(=N\NC(=O)c1nnn(-c2nonc2N)c1CN(C)c1ccccc1)c1ccccc1O,12.9%
10,Cc1ccc(C)c(OC(=O)C2CSC3(C)CCC(=O)N23)c1C (stereo not given),-8.22%
11,Cc1ccc(NS(=O)(=O)c2ccc(Cl)c(C(=O)Nc3ccccc3-c3nc4ccccc4[nH]3)c2)cc1C,4.41%
12,CCC(NC(=O)c1ccccc1NC(=O)c1ccco1)C(=O)NNC(=O)c1ccc(OC)cc1 (stereo not given),-4.34%
13,O=C(Nc1cc(Cl)cc(Cl)c1)C1C2C=CC3(O2)C1C(=O)N(CCCN1CCOCC1)C3C(=O)NC1CCCCC1 (stereo not given),-1.97%
14,CCOC(=O)Cn1c(Br)nc2c1c(=O)[nH]c(=O)n2C,2.17%
15,Cc1[nH]nc2c1C(c1ccc(-c3ccccc3C#N)o1)C(C#N)=C(N)O2 (stereo not given),16.8%
16,Cc1ccc(C2C(C#N)=C(N)Oc3n[nH]c(C)c32)cc1 (stereo not given),2.2%
17,CCN(c1ccccc1)S(=O)(=O)c1ccc(C(=O)Nc2ccncc2)cc1,48.8%
18,Cc1ccc2ncnc(NCCC(=O)O)c2c1,-11.8%
19,NC(=O)CSc1nnc(NC(=O)c2ccc(S(=O)(=O)N3CCCCC3)cc2)s1,4.86%
20,Fc1ccc2cnc(-c3ccccc3)c(-c3ccc(C(F)(F)F)cc3)c2c1,39.5%
21,COc1cc2cnc(-c3ccccc3)c(-c3cc(OC)c(OC)c(OC)c3)c2cc1OC,27.5%
